Data on six compounds can be found in PubChem BioAssay (NCATS).

“And” between values parts separate entries of the source, which are not always exact repeats. Identical values can stand only once. Records with an inconclusive call do not appear. A number with no mark means an inactive call. The source made the active and inactive calls. Calls follow the shape of the dose curve; as a rule, active = well fitted curve in the direction sought with a large enough effect; inconclusive = small, poorly fitted or top-dose-only effect, or another doubt; inactive = no such curve, though single readings can be large; an effect the other way counts as inactive or inconclusive.

In one assay the test system is MCC-26. The assay is described as follows: qHTS assay to identify novel small-molecules to repurpose for Merkel cell carcinoma treatment (AID 1296009). Also: nearly all actives have a fitted effect of over 60% in size. Also: potency is read from the fitted curve at half-maximal effect. Conditions: MCC and control cell lines, CellTiter-Glo viability, 72 h; series mostly up to 46 µM. An outline of the steps:
(§1)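 Luminescence from CellTiter-Glo, read 10 min after addition at room temperature, reported viability following a 72 hr, 37 degree celsius treatment with NPC or MIPE compounds in titration; values normalized to plate controls.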

Another assay concerns MKL-1. Described as above. Conditions: MCC and control cell lines, CellTiter-Glo viability, 72 h; series mostly up to 46 µM. An outline of the steps:
as §1
A general note: Cellular ATP, detected with luciferase, serves as a proxy for viable cell number.

In another assay the test system is MKL-2. Described as above. As to conditions: MCC and control cell lines, CellTiter-Glo viability, 72 h; series mostly up to 46 µM. An outline of the steps: as §1
Another assay concerns UISO. The description is as above. Conditions: MCC and control cell lines, CellTiter-Glo viability, 72 h; series mostly up to 46 µM. An outline of the steps:
as §1

The next assay deals with WaGa. The description is as above. Conditions: MCC and control cell lines, CellTiter-Glo viability, 72 h; series mostly up to 46 µM. An outline of the steps: as §1
The test system of the next assay is C33A. As to the kind of experiment: Primary qHTS to identify gynecologic anti-cancer compounds using libraries of approved drugs and bioactive compounds (AID 1345084). Also: nearly all actives have a fitted effect of over 55% in size. Conditions: Gynecologic cancer cell panel viability, ATPlite luminescence, 48 h; series mostly up to 57.5 µM. A digest of the protocol:
(§2)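 In this quantitative HTS, cell killing is estimated from loss of ATP-dependent luciferase light. Cells see five compound concentrations over a 48 h exposure.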
A general note: Quantitative high-throughput screening tests each substance at several concentrations.

A further assay relates to CAOV3. Described as above. Conditions: Gynecologic cancer cell panel viability, ATPlite luminescence, 48 h; series mostly up to 57.5 µM. A digest of the protocol:
as §2

In a further assay the test system is CASKI. The assay is described as above. Conditions: Gynecologic cancer cell panel viability, ATPlite luminescence, 48 h; series mostly up to 57.5 µM. A digest of the protocol:
as §2

Another assay deals with Es-2. Described as above. Conditions: Gynecologic cancer cell panel viability, ATPlite luminescence, 48 h; series mostly up to 57.5 µM. A digest of the protocol:
as §2

The test system of the next assay is HeLa. Described as above. Conditions: Gynecologic cancer cell panel viability, ATPlite luminescence, 48 h; series mostly up to 57.5 µM. A digest of the protocol: as §2
The subject of the next assay is Hek293T. Described as above. Conditions: Gynecologic cancer cell panel viability, ATPlite luminescence, 48 h, control line for the selectivity index; series mostly up to 57.5 µM. A digest of the protocol: as §2
The test system of a further assay is JEG-3. The assay is described as above. Conditions: Gynecologic cancer cell panel viability, ATPlite luminescence, 48 h; series mostly up to 57.5 µM. An outline of the steps:
as §2

The test system of a further assay is OV90. The assay is described as above. Conditions: Gynecologic cancer cell panel viability, ATPlite luminescence, 48 h; series mostly up to 57.5 µM. A digest of the protocol: as §2
Another assay relates to PA-1. The assay is described as above. Conditions: Gynecologic cancer cell panel viability, ATPlite luminescence, 48 h; series mostly up to 57.5 µM. A digest of the protocol: as §2
In a further assay the test system is SKOV3. The description is as above. As to conditions: Gynecologic cancer cell panel viability, ATPlite luminescence, 48 h; series mostly up to 57.5 µM. An outline of the steps:
as §2

A further assay deals with Tov-21-G. Described as above. Conditions: Gynecologic cancer cell panel viability, ATPlite luminescence, 48 h; series mostly up to 57.5 µM. An outline of the steps:
as §2

Another assay has as its system Tov112D. The assay is described as above. As to conditions: Gynecologic cancer cell panel viability, ATPlite luminescence, 48 h; series mostly up to 57.5 µM. A digest of the protocol:
as §2

The nature of assay [1]: Drug repurposing screens with cells derived from glioblastoma tumor samples (AID 1345199). Also: nearly all actives have a fitted effect of over 40% in size. Also: potency is read from the fitted curve at half-maximal effect. As to conditions: GBM patient neurospheres viability, ATP luminescence, 48 h. A digest of the protocol: (§3)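 Primary testing used CD133+ neurospheres from four GBM patients, seven concentrations, 48 h exposure and ATP-based viability; confirmation added three slower-growing patient lines.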

A further assay deals with astro. The description is as above. As to conditions: viability, ATP luminescence, 48 h; series mostly up to 45.9 µM. A digest of the protocol:
as §3

The test system of a further assay is NIH3T3. As to the kind of experiment: qHTS assay to identify novel small-molecules to repurpose for Merkel cell carcinoma treatment (AID 1296009). Also: nearly all actives have a fitted effect of over 60% in size. Also: potency is read from the fitted curve at half-maximal effect. Conditions: MCC and control cell lines, CellTiter-Glo viability, 72 h; at 44.8 µM (top of the series) unless noted. A digest of the protocol: as §1
The mark [2] stands for this setting: at 45.9 µM (top of the series), tumour line B.
[3] abbreviates: at 45.9 µM (top of the series), tumour line D.
Where [4] appears, read: at 46.1 µM (top of the series), tumour line C.
% is scaled to controls: 0 for no effect and ±100 for the full control effect.

As to `CCCCCCCCCCCC(=O)[O][Sn]([CH2]CCC)([CH2]CCC)[O]C(=O)CCCCCCCCCCC`, the Potency entry in the assay on MCC-26, in the assay with MKL-1, in the assay on MKL-2, with UISO, in the assay on WaGa and with C33A was “inactive” each time. Moreover, the Potency result with CAOV3, with CASKI, in the assay with Es-2, in the assay with HeLa, in the assay with Hek293T and in the assay on JEG-3 was “inactive” each time. The Potency entry in the assay with OV90, with PA-1, in the assay on SKOV3, with Tov-21-G, with Tov112D and in the assay with astro was “inactive” each time. For the same compound, the activity, negative = cell killing was -6.49% in assay [1] (setting [2]); -3.33% in assay [1] (setting [3]); -28.7% in assay [1] (at 46 µM (top of the series), tumour line A); -3.83% in assay [1] (setting [4]).

Turning to `CO[C@@]1(NC(=O)Cc2cccs2)C(=O)N2C(C(=O)O)=C(COC(N)=O)CS[C@@H]21`, the Potency result in the assay on MCC-26, with MKL-1, in the assay with MKL-2, in the assay on UISO, in the assay on WaGa and in the assay with C33A was “inactive” in each case. The Potency entry with CASKI, with Es-2, in the assay with HeLa, in the assay on Hek293T, in the assay on JEG-3 and in the assay with OV90 was “inactive” throughout. Moreover, the Potency entry in the assay on PA-1, in the assay on SKOV3, with Tov-21-G and in the assay with Tov112D was “inactive” throughout. Also, the compound was called inactive in the assay with NIH3T3. In addition, the activity, negative = cell killing in [1] (setting [2]) is 3.39% and 0.545%; in assay [1] (setting [3]), -2.17% and -11.4%; in [1] (setting [4]), -9.41% and -2.11%.

Turning to `COc1ccc(-c2cc(=S)ss2)cc1`, the Potency entry in the assay on MCC-26, in the assay with C33A, in the assay on CAOV3, in the assay with CASKI, in the assay with Es-2 and with HeLa was “inactive” each time. Moreover, the Potency result with Hek293T, in the assay with JEG-3, in the assay on OV90, in the assay with PA-1, in the assay with SKOV3 and with Tov-21-G was “inactive” throughout. Also, the Potency result in the assay with Tov112D and with astro was “inactive” each time. Moreover, the Potency with MKL-1 is 26.6 µM (active). In addition, the call in the assay with NIH3T3 was inactive. Moreover, the activity, negative = cell killing is -21.5% in assay [1] (setting [2]), -22.3% in [1] (setting [3]) and -27.4% in assay [1] (setting [4]).

As for `CN1CC(=O)N/C1=N/C(=O)Nc1cccc(Cl)c1`, the Potency entry in the assay with MCC-26, in the assay with MKL-1, in the assay with MKL-2, with UISO, in the assay with WaGa and with C33A was “inactive” throughout. Moreover, the Potency entry in the assay with CAOV3, in the assay with CASKI, in the assay on Es-2, in the assay on HeLa, in the assay with Hek293T and in the assay with JEG-3 was “inactive” throughout. The Potency entry in the assay on OV90, with PA-1, with SKOV3, with Tov-21-G, with Tov112D and in the assay on astro was “inactive” each time. In addition, the activity, negative = cell killing is -4.72% and 3.17% in [1] (setting [2]); -5.4% and -21.8% in assay [1] (setting [3]); -23.8% and 2.92% in assay [1] (setting [4]).

With `CCCCCCCC/C=C/C(=O)O`, the Potency entry with MKL-1, in the assay on MKL-2, with UISO, in the assay with WaGa, in the assay with C33A and in the assay on CASKI was “inactive” throughout. Moreover, the Potency result with Es-2, with HeLa, in the assay on Hek293T, in the assay on JEG-3, in the assay on OV90 and in the assay with PA-1 was “inactive” throughout. Besides, the Potency entry in the assay with SKOV3, in the assay with Tov-21-G and with Tov112D was “inactive” throughout.

In the case of `COC(=O)C1=C(C)NC(C)=C(C(=O)OCC(C)C)C1c1ccccc1[N+](=O)[O-]` (centres undefined), the Potency in the assay on MKL-1 was 21.1 µM (active); in the assay with MKL-2, 5.96 µM (active); with UISO, 23.7 µM (active); with WaGa it was 21.1 µM (active); in [1] (tumour line A), 10 µM (active); in assay [1] (tumour line D), 14.1 µM (active). Also, the Potency result in the assay with C33A, in the assay on CASKI, with Es-2, in the assay with HeLa, in the assay with Hek293T and with JEG-3 was “inactive” each time. Also, the Potency entry in the assay with OV90, in the assay with PA-1, in the assay with Tov-21-G and with Tov112D was “inactive” throughout. For the same compound, the activity, negative = cell killing in assay [1] (setting [4]) is -13.4%.
